{
  "source": "PubChem BioAssay (NCATS)",
  "note": "Results filed as inconclusive are left out. Entries that show only a call come without a potency. Activity calls are given as the source filed them. Calls come from the whole dose curve; as a rule, active = well fitted curve in the direction sought with a large enough effect; inconclusive = small, poorly fitted or top-dose-only effect, or another doubt; inactive = no such curve, though single readings can be large or run the other way. Potency is the fitted concentration of half-maximal effect.",
  "data": [
    {"experiment": "qHTS for differential inhibitors of proliferation of Plasmodium falciparum line D10 (AID 1877);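 note: parasites grown with compound for 72 h before DNA staining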", "settings": "series mostly up to 28.7 µM", "values": [
      {"smiles": "NC/C=C\\C(=O)O", "Potency": "inactive"},
      {"smiles": "COc1ccc2c(c1)CCC1C2CC[C@@]2(C)C1CC[C@@H]2NCCCCCCN1C(=O)C=CC1=O", "note": "(some centres not stated)", "Potency": "inactive"},
      {"smiles": "O=[N+]([O-])c1cccc2c(Br)[nH]nc12", "Potency": "inactive"},
      {"smiles": "CSC(=N)N", "Potency": "inactive"},
      {"smiles": "NCCC1CCCC(CCN)N1", "note": "(configuration not stated)", "Potency": "inactive"},
      {"smiles": "OC[C@H]1NC[C@@H](O)[C@@H]1O", "Potency": "inactive"},
      {"smiles": "O=C(O)[C@H]1NCCC[C@H]1C(=O)O", "Potency": "inactive"},
      {"smiles": "CC(C)NCC(O)COc1ccc(CC(N)=O)cc1", "note": "(configuration not stated)", "Potency": "inactive"},
      {"smiles": "CCN(CC)CCOC(=O)c1cc(Cl)c(N)cc1OC", "Potency": "inactive"},
      {"smiles": "CC(C)C[C@H](NC(=O)C1OC1C(=O)O)C(=O)NCCCCN=C(N)N", "note": "(some centres not stated)", "Potency": "3.55 µM (active)"},
      {"smiles": "OCC1NCC(O)C(O)C1O", "note": "(configuration not stated)", "Potency": "inactive"},
      {"smiles": "C#CCn1c(=O)c2c(ncn2C)n(C)c1=O", "Potency": "inactive"},
      {"smiles": "O=C(O)C1=CCCNC1", "Potency": "inactive"},
      {"smiles": "N=C(N)c1ccc(N)cc1", "Potency": "inactive"},
      {"smiles": "C[C@@]1(C2CCCC2)Cc2cc(OCC(=O)O)c(Cl)c(Cl)c2C1=O", "Potency": "inactive"},
      {"smiles": "O=C(O)C1=CCNCC1", "Potency": "inactive"},
      {"smiles": "CC[N+](CC)(CC)CC(=O)Nc1c(C)cccc1C", "Potency": "inactive"},
      {"smiles": "CC(=O)C(C)=O", "Potency": "inactive"},
      {"smiles": "CNc1cc(NS(=O)(=O)c2ccc(N)cc2)nc(NC)n1", "Potency": "inactive"},
      {"smiles": "NC1(C(=O)O)CCCCC1", "Potency": "inactive"},
      {"smiles": "CO/N=C(\\C(=O)N[C@@H]1C(=O)N2C(C(=O)O)=C(CSc3nc(=O)c(O)nn3C)CSC12)c1csc(N)n1", "note": "(some centres not stated)", "Potency": "inactive"},
      {"smiles": "NCCS(=O)O", "Potency": "inactive"},
      {"smiles": "N[C@@H](Cc1ccc(O)c(I)c1)C(=O)O", "Potency": "inactive"},
      {"smiles": "O=C(O)CCC(=O)N1CCCC1C(=O)O", "note": "(configuration not stated)", "Potency": "inactive"},
      {"smiles": "NCC(O)(CS(=O)(=O)O)c1ccc(Cl)cc1", "note": "(configuration not stated)", "Potency": "inactive"},
      {"smiles": "CC(C)(C)NCC(O)COc1cccc2[nH]c(=O)[nH]c12", "note": "(configuration not stated)", "Potency": "inactive"},
      {"smiles": "NC1CONC1=O", "note": "(configuration not stated)", "Potency": "inactive"},
      {"smiles": "O=C(O)c1cccnc1C(=O)O", "Potency": "inactive"},
      {"smiles": "CCCCCCCCCCCCCCCCCCOC[C@H](COP(=O)([O-])OCC[N+](C)(C)C)OC", "Potency": "inactive"},
      {"smiles": "COc1ccc(-c2ccc(N)[n+](CCCC(=O)O)n2)cc1", "Potency": "inactive"},
      {"smiles": "CC(N)=NCCCC[C@@H](N)C(=O)O", "Potency": "inactive"},
      {"smiles": "C=C(C)C1CC=C(C(=O)O)CC1", "note": "(configuration not stated)", "Potency": "inactive"},
      {"smiles": "CN[C@H](CC(=O)O)C(=O)O", "Potency": "inactive"},
      {"smiles": "C[C@@H](NCCc1ccc(O)cc1)[C@@H](O)c1ccc(O)cc1", "Potency": "inactive"},
      {"smiles": "CNc1ncnc2c1ncn2[C@H]1C[C@H](OP(=O)(O)O)[C@@H](COP(=O)(O)O)O1", "Potency": "inactive"},
      {"smiles": "COc1cc(CC(=O)O)ccc1O", "Potency": "inactive"},
      {"smiles": "NC1(C(=O)O)CCc2cc(C(=O)O)ccc21", "note": "(configuration not stated)", "Potency": "inactive"}
    ]}
  ]
}
